High-throughput results: PubChem BioAssay, National Center for Advancing Translational Sciences (NCATS)
ELG1 DNA repair: blocks ELG1-dependent DNA repair in HEK293T cells. Potency, µM (highest dose often 46.1 µM), for inactives: at the highest dose activity change, negative = inhibition, most hits filed as inhibitors. HEK293T ELG1-luciferase reporter, luminescence, 16 h; DNA damage induced by 5-fluorouridine. 2.3% of 330,000 active. AID 504467; also: potency is read from the fitted curve at half-maximal effect; nearly all actives have a fitted effect of over 55% in size
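HEK293T cells expressing luciferase-tagged ELG1 (2,000/well) received 5-Fluorouridine plus compound or DMSO for 16 hr at 37 °C. Luciferase was read by ONE-Glo luminescence after 30 min at room temperature.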
DT40 TDP1 no CPT: qHTS for Inhibitors of human tyrosyl-DNA phosphodiesterase 1 (TDP1): qHTS in cells in absence of CPT | 15% of 420,000 active | Potency, µM (doses to about 46.2 µM), inactives show at the highest dose activity change, negative = growth inhibition, actives largely listed as inhibitors | DT40 Tdp1-/- hTDP1 cells, no CPT, ATP luminescence, 48 h | AID 686978, 2013; also: potency is read from the fitted curve at half-maximal effect; nearly all actives have a fitted effect of over 55% in size
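Cells were dispensed at 400 per well, compounds added by pin tool, plates incubated ≥48 hr at 37 °C, then CellTiter-Glo added for 30 min at room temperature before luminescence reading. Line: DT40 Tdp1-/- complemented with hTDP1; camptothecin omitted.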
IL-1B inflam inh: inflammasome signaling inhibition, IL-1 beta readout. THP-1 LPS/ATP IL-1B secretion, AlphaLISA, 16 h; hits give low values. activity change, % at 57.5 µM. 4.7% of 360,000 active. AID 743279; in the data active = activity change below about -50%; inconclusive = mostly about -30% to -49%
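THP-1 cells pretreated 1 hr with compounds (up to 57.5 uM final), then stimulated with LPS (250 ng/mL final) plus ATP (1.25 mM final); secreted IL-1B measured by AlphaLISA after 16 hr, decreased signal indicating inhibition.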
TDP1 cell CPT: growth inhibition of DT40 Tdp1-/-;hTDP1 cells with camptothecin (screen for TDP1 inhibitors); chicken DT40 Tdp1-/-;hTDP1 cells + 20 nM CPT, ATP luminescence, 48 h; Potency, µM (series often up to 46.2 µM), inactives show at the highest dose activity change, negative = growth inhibition, hits mostly inhibitors; 12% of 420,000 active; also: potency is read from the fitted curve at half-maximal effect; nearly all actives have a fitted effect of over 55% in size
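Chicken DT40 Tdp1-/- cells stably complemented with human TDP1 were seeded at 400 cells/well in medium containing 20 nM camptothecin, exposed to pin-transferred compounds, and grown at 37 °C for at least 48 hr. Viability was read as ATP luminescence.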
RORgamma inh: ROR gamma (mouse) transcription inhibition. P51450. Drosophila S2 Gal4-RORgamma UAS-luciferase reporter, 20 h. Potency, µM (titrated, usually from 53.6 µM), for inactives: top-dose activity change, negative = inhibition, most hits filed as inhibitors. 5.4% of 310,000 active; also: potency is read from the fitted curve at half-maximal effect; nearly all actives have a fitted effect of over 60% in size
Target sequence (P51450 whole entry, looked up, the tested form may be a part): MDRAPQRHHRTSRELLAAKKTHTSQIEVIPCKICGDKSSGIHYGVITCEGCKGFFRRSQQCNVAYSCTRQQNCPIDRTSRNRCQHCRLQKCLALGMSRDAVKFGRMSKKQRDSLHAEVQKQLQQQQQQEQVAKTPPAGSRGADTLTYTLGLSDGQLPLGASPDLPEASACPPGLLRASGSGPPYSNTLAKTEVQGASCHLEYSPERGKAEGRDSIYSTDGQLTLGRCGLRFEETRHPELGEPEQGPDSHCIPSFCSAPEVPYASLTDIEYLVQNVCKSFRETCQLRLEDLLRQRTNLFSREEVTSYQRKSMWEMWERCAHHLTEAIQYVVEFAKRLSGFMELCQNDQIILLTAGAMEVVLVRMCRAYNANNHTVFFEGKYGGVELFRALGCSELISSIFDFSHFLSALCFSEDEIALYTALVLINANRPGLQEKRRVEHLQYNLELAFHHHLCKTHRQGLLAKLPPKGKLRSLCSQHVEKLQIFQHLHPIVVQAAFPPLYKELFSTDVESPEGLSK
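Stable Schneider cell line, Gal4 DNA-binding domain fused to ROR gamma, UAS-luciferase. Cmpd 1 hr RT → CuSO4 700 uM final → 20 hr RT → luciferase reagent 10 min → luminescence.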
VP16 counter: counter-screen for ROR gamma inhibitors: Gal4-VP16 reporter. Drosophila S2 Gal4-VP16 UAS-luciferase, luminescence, 20 h. Potency, µM (series often up to 53.6 µM), inactives show top-dose activity, negative = inhibition, most hits filed as inhibitors. 3.5% of 310,000 active;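 also: Gal4-VP16 expression switched on by copper sulfate through the metallothionein promoter; potency is read from the fitted curve at half-maximal effect; nearly all actives have a fitted effect of over 50% in size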
Numbers without * were called inactive; [ ] = another dose, or the depositor's remark. Most compounds without a hit are left out; they make up all but 21% or so of the library. Unless noted, calls follow the shape of the dose curve; as a rule, active = well fitted curve in the direction sought with a large enough effect; inconclusive = small, poorly fitted or top-dose-only effect, or another doubt; inactive = no such curve, though single readings can be large; an effect the other way counts as inactive or inconclusive. % is scaled to controls: 0 for no effect and ±100 for the full control effect.

What do the screens show for `O=C(NNC(=O)c1ccccc1Br)c1ccccc1Cl`?
ELG1 DNA repair: inconclusive; DT40 TDP1 no CPT: -12.4%; IL-1B inflam inh: -6.1; TDP1 cell CPT: 0.2%; RORgamma inh: 24.6%; VP16 counter: 2.3%

How did COc1ccc(Nc2c3c(nc4ccc(NC(=O)c5cc(Cl)ccc5OC)cc24)CCCC3)cc1OC do in these assays?
DT40 TDP1 no CPT: 0.82µM*; TDP1 cell CPT: 1.64µM*

How did CCN(CC)S(=O)(=O)c1cccc(-c2nnc(SCC(=O)c3ccc(Cl)s3)n2C)c1 do in these assays?
ELG1 DNA repair: inconclusive; DT40 TDP1 no CPT: inconclusive; IL-1B inflam inh: -11.2; TDP1 cell CPT: inconclusive; RORgamma inh: 2.3%; VP16 counter: -3.2%

Results for CCOC(=O)C1CCC(CN(Cc2cccc(Br)c2)S(=O)(=O)c2ccc(Cl)cc2)CC1 (stereo not given) ?
DT40 TDP1 no CPT: 20.6µM*; TDP1 cell CPT: 29.1µM*

How did O=C(N/N=C/c1cc([N+](=O)[O-])cc(Br)c1O)C12CC3CCC(CC(C3)C1)C2 do in these assays?
ELG1 DNA repair: 23.1µM*; DT40 TDP1 no CPT: 23.1µM*; IL-1B inflam inh: 0.0; TDP1 cell CPT: inconclusive; RORgamma inh: 5.01µM*; VP16 counter: 3.98µM*

How did CCOc1cccc(OCCCn2c(-c3ccc(Br)cc3)nc3ccccc3c2=O)c1 do in these assays?
DT40 TDP1 no CPT: -19.2%; TDP1 cell CPT: -26.4%

Results for COC(=O)c1ccc(-c2csc(NC(=O)C3=COCCO3)n2)cc1 ?
DT40 TDP1 no CPT: -13.1%; IL-1B inflam inh: -13.6; TDP1 cell CPT: -14.5%

Results for CCOC(=O)C(C)Sc1nnc(-c2ccccc2O)n1-c1ccc(C)cc1 (stereo not given) ?
ELG1 DNA repair: -9.6%; DT40 TDP1 no CPT: inconclusive; IL-1B inflam inh: 10.1; TDP1 cell CPT: -27.1%; RORgamma inh: 3.16µM*; VP16 counter: 5.62µM*

How did CC(=O)N1CC2(CC(c3ccc(Cl)cc3Cl)=NO2)CN1c1cccc(Cl)c1 (stereo not given) do in these assays?
DT40 TDP1 no CPT: inconclusive; IL-1B inflam inh: -3.4; TDP1 cell CPT: inconclusive

Results for CCOc1ccc(-c2nc(N)ncc2Oc2cccc(OC)c2)c(O)c1 ?
ELG1 DNA repair: inconclusive; DT40 TDP1 no CPT: 18.4µM*; IL-1B inflam inh: inconclusive; TDP1 cell CPT: inconclusive; RORgamma inh: 38.4%; VP16 counter: -5.2%

What do the screens show for `COc1ccccc1-c1n[nH]c(=S)n1N`?
ELG1 DNA repair: 10.6%; DT40 TDP1 no CPT: 15.1%; IL-1B inflam inh: 3.3; TDP1 cell CPT: 6.2%; RORgamma inh: -29.3%; VP16 counter: -2.1%

Results for CCOC(=O)C1CCN(CC(=O)Nc2c(C(=O)OC)[nH]c3ccccc23)CC1 ?
ELG1 DNA repair: inconclusive; RORgamma inh: 29.7%; VP16 counter: -27.6%

How did COc1ccccc1-c1n[nH]c(=S)n1-c1ccccc1 do in these assays?
ELG1 DNA repair: 8.9%; DT40 TDP1 no CPT: -5.6%; IL-1B inflam inh: 42.2; TDP1 cell CPT: -18.3%; RORgamma inh: 11.2µM*; VP16 counter: inconclusive

What do the screens show for `CCOC(=O)C1=CN(Cc2ccco2)S(=O)(=O)N(CC)C1c1ccccc1` (stereo not given)?
ELG1 DNA repair: -11.0%; DT40 TDP1 no CPT: -22.3%; IL-1B inflam inh: 4.6; TDP1 cell CPT: inconclusive

How did COc1ccccc1CN(C)C(=O)c1cc(-c2cccs2)nc2ccccc12 do in these assays?
ELG1 DNA repair: inconclusive; DT40 TDP1 no CPT: 16.4µM*; IL-1B inflam inh: -10.6; TDP1 cell CPT: inconclusive; RORgamma inh: 42.7%; VP16 counter: 1.4%

What do the screens show for `CCC(CO)Nc1ccn2nc(-c3cccc(Cl)c3)cc2n1` (stereo not given)?
DT40 TDP1 no CPT: 23.1µM*; IL-1B inflam inh: -4.2; TDP1 cell CPT: 23.1µM*

How did CC(=O)c1cccc(NS(=O)(=O)c2ccc3c(c2)N(C(C)=O)CCO3)c1 do in these assays?
ELG1 DNA repair: -0.9%; DT40 TDP1 no CPT: 20.6µM*; IL-1B inflam inh: 30.9; TDP1 cell CPT: inconclusive; RORgamma inh: inconclusive; VP16 counter: -2.0%

Results for NS(=O)(=O)c1ccc(CCNC(=O)C(=O)NCC2OCCN2S(=O)(=O)c2ccc(Cl)cc2)cc1 (stereo not given) ?
ELG1 DNA repair: inconclusive; DT40 TDP1 no CPT: inconclusive; IL-1B inflam inh: 53.6; TDP1 cell CPT: 23.1µM*; RORgamma inh: 30.3%; VP16 counter: 15.8µM*

What do the screens show for `CCOC(=O)c1cccc(NC(=O)Cn2ncc3c(=O)oc4ccccc4c32)c1`?
DT40 TDP1 no CPT: -15.6%; TDP1 cell CPT: 2.0%

What do the screens show for `CC(=O)N1CCSc2ccc(S(=O)(=O)Nc3ccccc3C)cc21`?
ELG1 DNA repair: -7.1%; DT40 TDP1 no CPT: -44.9%; IL-1B inflam inh: -57.0*; TDP1 cell CPT: inconclusive; RORgamma inh: inconclusive; VP16 counter: -15.9%

How did Cc1csc(NC(C)c2nc3cc(Cl)c(N4CCCCC4)cc3n2CCOCCO)n1 (stereo not given) do in these assays?
DT40 TDP1 no CPT: inconclusive; IL-1B inflam inh: -19.0; TDP1 cell CPT: inconclusive

What do the screens show for `CCCCOc1ccc(C(=O)N/C(=C\c2ccc(Br)cc2)C(=O)NC2CCCCC2)cc1`?
DT40 TDP1 no CPT: inconclusive; TDP1 cell CPT: 5.17µM*

What do the screens show for `COC(=O)c1c(NC(=O)COC(=O)[C@@H](NS(=O)(=O)c2ccc(C)cc2)C(C)C)sc2c1CCC2`?
ELG1 DNA repair: inconclusive; DT40 TDP1 no CPT: 23.1µM*; IL-1B inflam inh: -28.9; TDP1 cell CPT: inconclusive; RORgamma inh: 3.9%; VP16 counter: -21.1%

Results for Cc1ccc(-n2c(C)cc(C(=O)CN3CCOCC3)c2C)cc1 ?
ELG1 DNA repair: inconclusive; DT40 TDP1 no CPT: -28.2%; IL-1B inflam inh: 15.8; TDP1 cell CPT: -18.3%; RORgamma inh: 29.5%; VP16 counter: 7.4%

What do the screens show for `CC(=O)Nc1cc(-c2cccc(F)c2)cn2c(-c3ccccc3)cnc12`?
DT40 TDP1 no CPT: inconclusive; IL-1B inflam inh: -7.8; TDP1 cell CPT: 18.4µM*

What do the screens show for `Cc1ccc(SCC(=O)OCC(=O)N(CCC#N)c2ccccc2)cc1C`?
ELG1 DNA repair: 10.1%; DT40 TDP1 no CPT: 1.9%; IL-1B inflam inh: 12.1; TDP1 cell CPT: -3.3%
